According to ChEMBL document CHEMBL1961873, “Compounds: GSK PKIS; Assays: Nanosyn kinase panel” (2012):

Legend:
[1] = biological target: Sphingosine kinase 1 (Homo sapiens) (UniProt Q9NYA1); conditions: at 1 µM;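 note: mean SPHK1 inhibition value reported from the GSK PKIS kinase panel screen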
[2] = biological target: T1, Sphingosine kinase 2 (Homo sapiens) (UniProt Q9NRA0); conditions: at 0.1 µM
T1 sequence (whole entry): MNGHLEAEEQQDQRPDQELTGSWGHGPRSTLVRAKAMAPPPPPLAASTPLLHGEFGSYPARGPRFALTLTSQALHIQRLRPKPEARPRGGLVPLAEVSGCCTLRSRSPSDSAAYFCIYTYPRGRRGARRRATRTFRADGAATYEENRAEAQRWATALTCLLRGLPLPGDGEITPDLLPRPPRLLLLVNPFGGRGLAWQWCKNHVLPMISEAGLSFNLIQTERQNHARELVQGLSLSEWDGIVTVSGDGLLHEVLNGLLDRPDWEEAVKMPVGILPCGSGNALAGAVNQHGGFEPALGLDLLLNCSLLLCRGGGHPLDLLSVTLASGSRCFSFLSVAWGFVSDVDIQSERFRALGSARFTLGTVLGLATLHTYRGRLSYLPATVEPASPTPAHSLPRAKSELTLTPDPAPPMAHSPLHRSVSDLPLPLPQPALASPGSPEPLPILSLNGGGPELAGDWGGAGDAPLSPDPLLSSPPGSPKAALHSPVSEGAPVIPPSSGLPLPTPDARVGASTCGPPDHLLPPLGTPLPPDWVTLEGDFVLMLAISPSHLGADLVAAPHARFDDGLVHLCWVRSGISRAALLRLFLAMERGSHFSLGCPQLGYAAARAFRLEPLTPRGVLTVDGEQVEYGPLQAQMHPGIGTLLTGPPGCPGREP

[3] = biological target: T1, Sphingosine kinase 2 (Homo sapiens); conditions: at 1 µM
[4] = biological target: Casein kinase II subunit alpha (Homo sapiens) (UniProt P68400); conditions: at 0.1 µM
Sequence of Casein kinase II subunit alpha (Homo sapiens) (P68400 whole entry, looked up): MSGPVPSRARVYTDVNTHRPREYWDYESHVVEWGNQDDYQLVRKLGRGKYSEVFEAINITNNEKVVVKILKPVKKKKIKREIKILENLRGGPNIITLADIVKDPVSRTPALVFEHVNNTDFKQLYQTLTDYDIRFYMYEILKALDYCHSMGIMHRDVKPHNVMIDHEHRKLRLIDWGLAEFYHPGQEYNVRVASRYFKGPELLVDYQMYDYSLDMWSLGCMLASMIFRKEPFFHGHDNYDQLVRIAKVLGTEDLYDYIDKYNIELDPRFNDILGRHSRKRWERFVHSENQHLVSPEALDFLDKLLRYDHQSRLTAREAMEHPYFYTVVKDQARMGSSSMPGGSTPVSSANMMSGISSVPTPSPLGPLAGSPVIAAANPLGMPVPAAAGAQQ

[5] = biological target: Casein kinase II subunit alpha (Homo sapiens) (UniProt P68400); conditions: at 1 µM
[6] = biological target: T2, Inhibitor of nuclear factor kappa-B kinase subunit alpha (Homo sapiens) (UniProt O15111); conditions: at 0.1 µM
T2 sequence (whole entry): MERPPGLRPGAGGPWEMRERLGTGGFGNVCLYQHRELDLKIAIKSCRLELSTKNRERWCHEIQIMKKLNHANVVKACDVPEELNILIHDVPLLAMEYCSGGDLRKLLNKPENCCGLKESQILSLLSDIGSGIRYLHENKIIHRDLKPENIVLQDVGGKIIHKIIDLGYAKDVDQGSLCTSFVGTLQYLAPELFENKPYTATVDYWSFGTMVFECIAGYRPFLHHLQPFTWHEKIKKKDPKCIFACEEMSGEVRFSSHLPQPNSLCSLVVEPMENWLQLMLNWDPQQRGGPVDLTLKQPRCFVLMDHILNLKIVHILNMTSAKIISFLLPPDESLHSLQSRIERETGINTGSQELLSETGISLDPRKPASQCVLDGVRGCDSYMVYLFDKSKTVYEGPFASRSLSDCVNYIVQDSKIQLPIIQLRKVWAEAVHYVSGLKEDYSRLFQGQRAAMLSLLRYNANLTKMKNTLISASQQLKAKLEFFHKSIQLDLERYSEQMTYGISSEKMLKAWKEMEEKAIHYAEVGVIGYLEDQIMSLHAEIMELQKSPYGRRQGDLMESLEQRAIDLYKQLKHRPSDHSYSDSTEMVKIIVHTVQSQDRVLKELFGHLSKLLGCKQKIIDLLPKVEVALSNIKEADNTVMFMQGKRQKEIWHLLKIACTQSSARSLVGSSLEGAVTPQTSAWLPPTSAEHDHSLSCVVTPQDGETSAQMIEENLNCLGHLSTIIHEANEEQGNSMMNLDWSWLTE

[7] = biological target: T2, Inhibitor of nuclear factor kappa-B kinase subunit alpha (Homo sapiens); conditions: at 1 µM
[8] = biological target: T3, Inhibitor of nuclear factor kappa-B kinase subunit beta (Homo sapiens) (UniProt O14920); conditions: at 0.1 µM
T3 sequence (whole entry): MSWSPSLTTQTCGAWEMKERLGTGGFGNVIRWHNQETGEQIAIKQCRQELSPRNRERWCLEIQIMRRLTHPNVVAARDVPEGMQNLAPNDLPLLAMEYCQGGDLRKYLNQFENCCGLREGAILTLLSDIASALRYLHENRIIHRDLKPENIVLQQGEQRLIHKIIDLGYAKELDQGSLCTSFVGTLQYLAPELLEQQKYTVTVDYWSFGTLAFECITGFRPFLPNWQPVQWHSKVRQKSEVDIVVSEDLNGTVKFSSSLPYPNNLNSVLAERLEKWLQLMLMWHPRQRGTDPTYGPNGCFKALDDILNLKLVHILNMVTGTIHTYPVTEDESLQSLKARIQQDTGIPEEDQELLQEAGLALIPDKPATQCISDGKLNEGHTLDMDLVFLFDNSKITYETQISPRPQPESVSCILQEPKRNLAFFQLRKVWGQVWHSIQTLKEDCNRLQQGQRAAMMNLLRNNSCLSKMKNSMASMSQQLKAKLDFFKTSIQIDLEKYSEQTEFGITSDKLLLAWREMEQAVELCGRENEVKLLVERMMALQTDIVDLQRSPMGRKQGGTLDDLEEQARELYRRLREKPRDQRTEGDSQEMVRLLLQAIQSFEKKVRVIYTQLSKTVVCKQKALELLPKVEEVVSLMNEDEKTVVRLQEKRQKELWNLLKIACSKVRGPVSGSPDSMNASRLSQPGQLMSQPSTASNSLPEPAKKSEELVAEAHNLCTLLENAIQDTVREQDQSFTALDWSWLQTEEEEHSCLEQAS

[9] = biological target: T3, Inhibitor of nuclear factor kappa-B kinase subunit beta (Homo sapiens); conditions: at 1 µM
[10] = biological target: T4, Inhibitor of nuclear factor kappa-B kinase subunit epsilon (Homo sapiens) (UniProt Q14164); conditions: at 0.1 µM
T4 sequence (whole entry): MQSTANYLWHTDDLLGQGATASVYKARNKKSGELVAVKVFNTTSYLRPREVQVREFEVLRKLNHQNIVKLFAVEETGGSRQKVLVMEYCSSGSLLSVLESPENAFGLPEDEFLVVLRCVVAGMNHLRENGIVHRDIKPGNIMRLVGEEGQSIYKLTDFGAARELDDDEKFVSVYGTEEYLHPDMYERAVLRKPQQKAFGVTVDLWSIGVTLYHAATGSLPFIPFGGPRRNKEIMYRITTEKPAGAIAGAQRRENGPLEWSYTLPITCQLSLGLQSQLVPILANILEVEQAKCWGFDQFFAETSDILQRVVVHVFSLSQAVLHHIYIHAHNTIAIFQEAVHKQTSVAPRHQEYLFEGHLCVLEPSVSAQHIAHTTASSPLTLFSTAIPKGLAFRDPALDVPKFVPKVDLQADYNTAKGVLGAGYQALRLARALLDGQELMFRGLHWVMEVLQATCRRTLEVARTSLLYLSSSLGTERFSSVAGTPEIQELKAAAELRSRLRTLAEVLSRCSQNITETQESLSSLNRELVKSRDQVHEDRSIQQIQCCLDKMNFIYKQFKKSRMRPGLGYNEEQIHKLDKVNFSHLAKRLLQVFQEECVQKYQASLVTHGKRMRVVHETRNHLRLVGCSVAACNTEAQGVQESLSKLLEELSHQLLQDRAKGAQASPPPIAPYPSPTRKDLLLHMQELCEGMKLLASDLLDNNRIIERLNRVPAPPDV

[11] = biological target: T4, Inhibitor of nuclear factor kappa-B kinase subunit epsilon (Homo sapiens); conditions: at 1 µM
[12] = biological target: T5, Serine/threonine-protein kinase Nek1 (Homo sapiens) (UniProt Q96PY6); conditions: at 0.1 µM
T5 sequence (whole entry): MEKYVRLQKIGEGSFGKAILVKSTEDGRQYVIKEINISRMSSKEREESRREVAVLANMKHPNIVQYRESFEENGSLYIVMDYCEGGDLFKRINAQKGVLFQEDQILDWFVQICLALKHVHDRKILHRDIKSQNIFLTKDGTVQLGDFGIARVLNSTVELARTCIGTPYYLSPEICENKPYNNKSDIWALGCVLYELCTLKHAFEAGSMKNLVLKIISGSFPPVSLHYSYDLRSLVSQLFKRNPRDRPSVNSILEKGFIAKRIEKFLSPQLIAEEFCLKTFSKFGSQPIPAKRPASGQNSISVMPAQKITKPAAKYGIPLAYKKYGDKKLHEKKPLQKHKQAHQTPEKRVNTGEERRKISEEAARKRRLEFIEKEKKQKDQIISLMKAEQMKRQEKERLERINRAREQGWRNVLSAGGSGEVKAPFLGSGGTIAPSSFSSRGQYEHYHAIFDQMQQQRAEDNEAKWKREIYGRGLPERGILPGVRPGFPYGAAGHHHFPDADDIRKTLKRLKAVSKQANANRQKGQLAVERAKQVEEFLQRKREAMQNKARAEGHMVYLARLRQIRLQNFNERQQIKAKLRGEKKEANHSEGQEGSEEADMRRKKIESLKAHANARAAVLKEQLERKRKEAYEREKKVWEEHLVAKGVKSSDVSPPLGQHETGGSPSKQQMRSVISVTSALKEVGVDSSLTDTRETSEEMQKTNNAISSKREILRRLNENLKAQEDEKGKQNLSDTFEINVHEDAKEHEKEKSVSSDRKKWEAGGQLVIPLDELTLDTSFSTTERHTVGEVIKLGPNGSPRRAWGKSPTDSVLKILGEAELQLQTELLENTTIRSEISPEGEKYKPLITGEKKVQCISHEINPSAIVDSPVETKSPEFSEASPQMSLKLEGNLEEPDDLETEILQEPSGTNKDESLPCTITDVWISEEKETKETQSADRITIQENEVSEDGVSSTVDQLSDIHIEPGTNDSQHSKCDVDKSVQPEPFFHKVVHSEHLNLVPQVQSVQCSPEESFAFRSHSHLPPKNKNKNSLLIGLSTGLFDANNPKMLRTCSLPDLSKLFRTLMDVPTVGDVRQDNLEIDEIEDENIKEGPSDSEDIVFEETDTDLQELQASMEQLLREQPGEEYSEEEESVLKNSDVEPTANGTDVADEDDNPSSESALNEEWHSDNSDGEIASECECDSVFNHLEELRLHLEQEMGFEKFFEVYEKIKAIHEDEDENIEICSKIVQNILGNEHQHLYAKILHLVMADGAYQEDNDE

[13] = biological target: T5, Serine/threonine-protein kinase Nek1 (Homo sapiens); conditions: at 1 µM
[14] = biological target: T6, Serine/threonine-protein kinase Nek2 (Homo sapiens) (UniProt P51955); conditions: at 0.1 µM
T6 sequence (whole entry): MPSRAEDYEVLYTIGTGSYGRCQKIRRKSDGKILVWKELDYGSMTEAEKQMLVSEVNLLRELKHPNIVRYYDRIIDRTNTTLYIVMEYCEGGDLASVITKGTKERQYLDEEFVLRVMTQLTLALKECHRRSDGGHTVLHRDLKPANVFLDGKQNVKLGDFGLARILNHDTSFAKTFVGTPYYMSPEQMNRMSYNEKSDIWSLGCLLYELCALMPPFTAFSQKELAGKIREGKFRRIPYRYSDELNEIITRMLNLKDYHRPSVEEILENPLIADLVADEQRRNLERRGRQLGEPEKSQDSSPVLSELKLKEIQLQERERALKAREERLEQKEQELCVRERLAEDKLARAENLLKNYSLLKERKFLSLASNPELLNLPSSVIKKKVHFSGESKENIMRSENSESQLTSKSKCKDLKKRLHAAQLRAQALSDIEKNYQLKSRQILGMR

[15] = biological target: T6, Serine/threonine-protein kinase Nek2 (Homo sapiens); conditions: at 1 µM
[16] = biological target: Serine/threonine-protein kinase Nek6 (Homo sapiens) (UniProt Q9HC98); conditions: at 0.1 µM
Sequence of Serine/threonine-protein kinase Nek6 (Homo sapiens) (Q9HC98 whole entry): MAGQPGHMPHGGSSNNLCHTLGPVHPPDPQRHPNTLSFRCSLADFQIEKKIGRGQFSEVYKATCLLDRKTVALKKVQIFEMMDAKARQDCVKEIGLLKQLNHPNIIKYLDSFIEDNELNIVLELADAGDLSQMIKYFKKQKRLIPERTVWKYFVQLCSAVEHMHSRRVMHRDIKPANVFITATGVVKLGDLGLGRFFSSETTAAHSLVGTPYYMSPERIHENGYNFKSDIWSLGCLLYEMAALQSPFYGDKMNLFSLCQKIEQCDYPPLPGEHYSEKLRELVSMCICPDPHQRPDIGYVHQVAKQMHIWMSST

[17] = biological target: Serine/threonine-protein kinase Nek6 (Homo sapiens) (UniProt Q9HC98); conditions: at 1 µM
[18] = biological target: Serine/threonine-protein kinase Nek7 (Homo sapiens) (UniProt Q8TDX7); conditions: at 0.1 µM
Sequence of Serine/threonine-protein kinase Nek7 (Homo sapiens) (Q8TDX7 whole entry, looked up): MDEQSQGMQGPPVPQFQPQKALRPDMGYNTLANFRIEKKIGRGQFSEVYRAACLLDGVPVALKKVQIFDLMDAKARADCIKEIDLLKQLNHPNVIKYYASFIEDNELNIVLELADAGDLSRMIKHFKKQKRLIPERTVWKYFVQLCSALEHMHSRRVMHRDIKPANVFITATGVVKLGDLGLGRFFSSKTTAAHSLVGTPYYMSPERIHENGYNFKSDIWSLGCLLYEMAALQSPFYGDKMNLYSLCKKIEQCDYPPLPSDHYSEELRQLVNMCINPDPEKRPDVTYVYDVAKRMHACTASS

[19] = biological target: Serine/threonine-protein kinase Nek7 (Homo sapiens) (UniProt Q8TDX7); conditions: at 1 µM
[20] = biological target: T7, Serine/threonine-protein kinase Nek9 (Homo sapiens) (UniProt Q8TD19); conditions: at 0.1 µM;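 note: reported value is the mean percent inhibition of NEK9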
T7 sequence (whole entry): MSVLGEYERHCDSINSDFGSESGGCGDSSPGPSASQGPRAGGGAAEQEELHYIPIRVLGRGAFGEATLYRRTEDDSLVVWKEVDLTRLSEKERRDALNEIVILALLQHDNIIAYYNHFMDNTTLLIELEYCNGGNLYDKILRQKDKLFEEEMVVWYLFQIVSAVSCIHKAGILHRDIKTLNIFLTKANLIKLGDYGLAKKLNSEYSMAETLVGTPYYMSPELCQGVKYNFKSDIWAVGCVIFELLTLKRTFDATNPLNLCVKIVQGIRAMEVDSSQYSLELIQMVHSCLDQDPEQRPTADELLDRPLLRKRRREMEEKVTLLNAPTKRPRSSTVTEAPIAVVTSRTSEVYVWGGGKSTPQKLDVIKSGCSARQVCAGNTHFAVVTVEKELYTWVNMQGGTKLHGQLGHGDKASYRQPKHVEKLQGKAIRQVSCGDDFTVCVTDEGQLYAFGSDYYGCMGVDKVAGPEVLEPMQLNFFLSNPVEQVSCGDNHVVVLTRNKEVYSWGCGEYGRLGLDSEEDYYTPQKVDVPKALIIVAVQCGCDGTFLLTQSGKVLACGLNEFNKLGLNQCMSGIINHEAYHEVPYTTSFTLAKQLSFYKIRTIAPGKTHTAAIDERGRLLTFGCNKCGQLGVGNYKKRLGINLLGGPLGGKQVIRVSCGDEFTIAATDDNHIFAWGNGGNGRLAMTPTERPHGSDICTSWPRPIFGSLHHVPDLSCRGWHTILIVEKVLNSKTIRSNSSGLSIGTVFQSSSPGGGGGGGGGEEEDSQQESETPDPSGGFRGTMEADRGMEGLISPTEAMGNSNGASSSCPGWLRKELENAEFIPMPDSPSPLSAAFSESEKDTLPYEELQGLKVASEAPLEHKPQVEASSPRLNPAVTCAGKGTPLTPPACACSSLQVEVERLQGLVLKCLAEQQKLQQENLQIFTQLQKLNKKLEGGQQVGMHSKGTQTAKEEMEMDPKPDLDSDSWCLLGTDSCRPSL

Sequence of Sphingosine kinase 1 (Homo sapiens) (Q9NYA1 whole entry): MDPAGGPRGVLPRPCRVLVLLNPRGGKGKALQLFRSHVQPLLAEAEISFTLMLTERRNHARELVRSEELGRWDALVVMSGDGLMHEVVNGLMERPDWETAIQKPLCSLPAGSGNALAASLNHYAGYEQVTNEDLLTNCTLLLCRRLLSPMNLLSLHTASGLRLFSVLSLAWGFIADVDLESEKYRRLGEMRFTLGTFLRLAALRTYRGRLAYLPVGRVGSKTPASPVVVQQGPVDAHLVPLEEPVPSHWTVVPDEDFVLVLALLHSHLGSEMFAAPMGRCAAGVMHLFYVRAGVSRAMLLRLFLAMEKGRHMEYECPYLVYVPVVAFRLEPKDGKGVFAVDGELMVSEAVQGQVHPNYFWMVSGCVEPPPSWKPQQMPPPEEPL

Row | SMILES | inhibition [1] [%] | inhibition [2] [%] | inhibition [3] [%] | inhibition [4] [%] | inhibition [5] [%] | inhibition [6] [%] | inhibition [7] [%] | inhibition [8] [%] | inhibition [9] [%] | inhibition [10] [%] | inhibition [11] [%] | inhibition [12] [%] | inhibition [13] [%] | inhibition [14] [%] | inhibition [15] [%] | inhibition [16] [%] | inhibition [17] [%] | inhibition [18] [%] | inhibition [19] [%] | inhibition [20] [%]
1 | CS(=O)(=O)CCN(CC#N)Cc1ccc(-c2ccc3ncnc(Nc4ccc(OCc5cccc(F)c5)c(Cl)c4)c3c2)o1 | -0.02 | -0.3 | -0.75 | 5.37 | 1.72 | 4.16 | 2.09 | 3.6 | 3.73 | 1.37 | 1.93 | 0.91 | 1.78 | 3.59 | 2.16 | 2.16 | -0.23 | 2.49 | 7.27 | 2.5
2 | CNC(=O)c1cncc(/C=C/c2c(Cl)cccc2Cl)c1 | -1.49 | 0.89 | -2.09 | 16.9 | 14.9 | 1.91 | 0.72 | 7.67 | 11.4 | 5.94 | 6.17 | 2.78 | 1.83 | 4.53 | 3.38 | 1.11 | 4.76 | 4.23 | 9.84 | 5.43
